Out of some 320,000 compounds screened, about 2,100 (0.66%) were called active. Not shown: some 53% with an inconclusive outcome. The sample holds actives, similar compounds and a random draw of the others, so the mix is not that of the screen. The call rests on the fitted dose curve; in most records, active means well fitted inhibition curve with a large enough effect in the signal ratio, with a control signal flat (not every such curve was filed as active); inconclusive means small, poorly fitted or top-dose-only effect, or effect the other way, or a change in a side signal; inactive means flat fitted curve, though single readings scatter; the % refers to the signal ratio.
Potency means the concentration at half of the fitted maximal effect.

A short description of this experiment: qHTS Assay for Lipid Storage Modulators in Drosophila S3 Cells.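 On cell number change: cells counted by Cell Tracker Red CMTPX staining in the red channel.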 On lipid storage change, negative = inhibition: on the % scale 0 is the no-effect control and ±100 the full control effect. The note with it: BODIPY lipid droplet fluorescence, 18-24 h, cells fed with added oleic acid; cell number change: measured here: cell count max response; series mostly up to 46.1 µM; lipid storage change, negative = inhibition: at the top concentration. Put shortly:
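Laser-scanning cytometry quantifies lipid droplet accumulation (500–530 nm total intensity; droplet/cell object ratio) in oleic acid-fed (400 uM added) Drosophila S3 cells treated with a concentration series. 20 uM Triacsin C defined 100% inhibition.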
(In general: In qHTS, concentration-response curves come from the screen itself.)
For the compound `Cc1ccc(SCc2nc3ccccc3n2CC(=O)Nc2c(C)cccc2C)cc1`, the “lipid storage change, negative = inhibition” value is -6.68% (inactive) and the cell number change turned out to be 5.98%.

With `CN1CCN(C(=O)c2ccc(COc3cc(Cl)ccc3Cl)o2)CC1`, the call was inactive and the cell number change worked out at 0.87%.

Turning to `CC(=O)c1cccc(NC(=O)NC2CCCCCCC2)c1`, the “lipid storage change, negative = inhibition” value was 10.8% (inactive).

For `CC1CCCCN1S(=O)(=O)c1ccc2c(c1)CCN2C(=O)CCC(=O)O` (stereo not given), the “lipid storage change, negative = inhibition” value is -8.2% (inactive) and the cell number change is 10%.

Turning to `COc1ccccc1-c1ccc(SCC(=O)NCc2ccc3c(c2)OCO3)nn1`, the outcome was inactive.

For the compound `CCOC(=O)c1cc(C)nc(Sc2ccc(C)cc2)c1C#N`, the “lipid storage change, negative = inhibition” value was 6.61% (inactive) and the cell number change came to 3.68%.

`c1ccc(CN2CCOCCOCCOCC2)cc1`: the “lipid storage change, negative = inhibition” value was -1.95% (inactive) and the cell number change came to -1.02%.

On to `CCCCC(CC)C(=O)Oc1ccc(O)c(C(C)(C)C)c1` (stereo not given), for which the Potency was 25.9 µM (active) and the cell number change was -29.2%.

`O=C(NCCO)c1cccc(Cl)c1`: the Potency is 25.9 µM (active) and the cell number change came to -4.89%.

`N=c1oc2ccccc2cc1C(=O)Nc1ccc(F)cc1`: the “lipid storage change, negative = inhibition” value was 1.4% (inactive) and the cell number change is 0.805%.

`CC(=O)NCC(=O)NC1CCCc2c1cnn2-c1ccc(C(C)(C)C)cc1` (stereo not given): the compound was called inactive.

With `COc1cc(C2CC(=O)Oc3c(C(CCN4CCN(c5ccccc5)CC4)c4ccc(N(C)C)cc4)c(OC)cc(OC)c32)cc(OC)c1OC` (stereo not given), the “lipid storage change, negative = inhibition” value was 3.08% (inactive) and the cell number change amounted to -0.692%.

Regarding `CCOC(=O)Cn1c(=N)n(CCOc2ccc(Br)cc2)c2ccccc21`, the outcome was inactive and the cell number change stood at -7.97%.

For `CC(C(=O)NC1=NCCS1)N1C(=O)C2CC=CCC2C1=O` (stereo not given), the Potency is 29.1 µM (active) and the cell number change is -25.7%.

In the case of `COc1cc(OC)c(OC)cc1CN1CCCC(C(=O)N2CCCCC2)C1` (stereo not given), the “lipid storage change, negative = inhibition” value is 0.198% (inactive) and the cell number change was -0.267%.

As for `O=C(Cn1cc[n+](CC(=O)c2ccc(Cl)cc2Cl)c1)c1ccc(Cl)cc1Cl`, the “lipid storage change, negative = inhibition” value is 16.6% (inactive) and the cell number change stood at -3.27%.

Turning to `CCOC(=S)SCC(=O)Nc1nc(-c2ccccc2)cs1`, the Potency was 23.1 µM (active) and the cell number change is -22.6%.

Consider `Clc1ccc(-c2noc(CCCOc3ccccc3)n2)cc1`, for which the “lipid storage change, negative = inhibition” value was 16.5% (inactive) and the cell number change amounted to -10.9%.

As to `COc1ccc(Cl)cc1NC(=O)CN(C)CC(=O)Nc1ccccc1-c1ccccc1`, the result was inactive and the cell number change came to 22.9%.

`Cc1cccc(NC(=S)NCCc2ccc(S(N)(=O)=O)cc2)c1C`: the “lipid storage change, negative = inhibition” value was -4.15% (inactive) and the cell number change was -9.26%.

Consider `COc1ccc2[nH]cc(CCNS(=O)(=O)c3ccc(C)cc3)c2c1`, for which the “lipid storage change, negative = inhibition” value is -1.15% (inactive) and the cell number change is 2.67%.

For `COc1ccccc1CC(=O)NCCc1c[nH]c2ccccc12`, the Potency is 0.231 µM (active) and the cell number change was 10.3%.

Turning to `Cc1cc(C)nc(NC(=O)c2c(Cl)cccc2Cl)n1`, the “lipid storage change, negative = inhibition” value was -9.48% (inactive) and the cell number change was 0.843%.

For `COc1ccc(C(=O)N/N=C(\C)CC(=O)Nc2cccc(C(F)(F)F)c2)cc1`, the “lipid storage change, negative = inhibition” value was -0.39% (inactive) and the cell number change is -2.05%.

For the compound `CC(C)(Cc1nc2ccccc2[nH]1)C(=O)O`, the Potency was 23.1 µM (active) and the cell number change is -19.5%.

`O=C(O)COCc1nc2ccccc2[nH]1`: the “lipid storage change, negative = inhibition” value was -0.005% (inactive) and the cell number change was 0.419%.

As for `CC(C)OC(=O)CSc1nc2c(cc1C#N)CCCCC2`, the “lipid storage change, negative = inhibition” value is -3.11% (inactive).

`CCC(N1CCOC1=O)S(=O)(=O)c1ccc(C)cc1` (stereo not given): the Potency is 25.9 µM (active) and the cell number change was -15.9%.

Regarding `COC(=O)c1ccc(Cc2ccc(C(=O)OC)o2)o1`, the “lipid storage change, negative = inhibition” value is 9.86% (inactive) and the cell number change worked out at 11%.

Consider `COc1ccc(-c2c3c(=O)n(C)c(=O)n(C)c3cn2-c2ccccc2O)cc1`, for which the “lipid storage change, negative = inhibition” value is -3.76% (inactive) and the cell number change is 9.81%.

Take `Cc1nnc2c(NCCc3ccccc3)nc3ccccc3n12`: the “lipid storage change, negative = inhibition” value is 6.56% (inactive) and the cell number change amounted to 6.11%.

On to `Cc1ccc(CN2CCN(/N=C/c3sccc3C)CC2)c(C)c1`, for which the “lipid storage change, negative = inhibition” value is 20.6% (inactive) and the cell number change is -17.1%.

On to `Cc1cccc([C@@H]2[C@@H]3C(=O)N(Cc4ccccc4)C(=O)[C@@H]3[C@]3(C)C(=O)N(c4ccc(Br)cc4)C(=O)N23)c1`, for which the Potency was 2.31 µM (active) and the cell number change was found to be 17.2%.

With `Cc1cccc(Oc2ncnc(N)c2[N+](=O)[O-])c1C`, the “lipid storage change, negative = inhibition” value is -2.92% (inactive) and the cell number change turned out to be 1.6%.

For `O=S(=O)(NC1CC1)c1ccc(S(=O)(=O)N2CCN3CCCC3C2)cc1` (stereo not given), the “lipid storage change, negative = inhibition” value is -25.1% (inactive) and the cell number change is -22%.

`O=C(CSc1nnnn1-c1ccccc1)N1N=CCC1c1ccccc1` (stereo not given): the “lipid storage change, negative = inhibition” value was 5.81% (inactive) and the cell number change was -5.17%.

In the case of `C/C(=N\NC(=O)c1cccc([N+](=O)[O-])c1)c1cccc(NC(=O)C2CC2)c1`, the result was inactive and the cell number change is -1.94%.

As for `CC(C)(Oc1ccc(CCNC(=O)c2ccc(-c3ccccc3)o2)cc1)C(=O)O`, the result was inactive and the cell number change is 7.48%.

Regarding `CC(C)Nc1nc(NC(C)C)nc(Nn2cnnc2)n1`, the “lipid storage change, negative = inhibition” value was -11.9% (inactive) and the cell number change came to -7.52%.

For the compound `O=C(CCC(=O)N1CCOc2ccccc21)Nc1cc(F)ccc1F`, the “lipid storage change, negative = inhibition” value is -28.3% (inactive) and the cell number change amounted to -2.02%.

Regarding `CN1/C(=C/C=C(C#N)C#N)C(C)(C)c2ccccc21`, the Potency is 7.31 µM (active) and the cell number change worked out at 7.31%.

As for `CCCCn1c(=O)[nH]c(=O)c2c1nc(Cn1ncc(Cl)c(Cl)c1=O)n2CCC`, the Potency was 9.2 µM (active) and the cell number change is -17.5%.

Take `COc1cccc(C(=O)NC(=S)Nc2cccnc2)c1`: the “lipid storage change, negative = inhibition” value was 1.88% (inactive) and the cell number change came to -2.34%.

Regarding `CC(=O)N1CCc2cc(Br)cc(S(=O)(=O)NCCCN3CCCC(C)C3)c21` (stereo not given), the “lipid storage change, negative = inhibition” value is 6.45% (inactive) and the cell number change was -1.7%.

Turning to `CCCn1c(NC(=O)c2ccc(C)cc2)nc2ccccc21`, the result was inactive.

In the case of `Cc1cc(/C=N/N2CCN(C)CC2)c(C)n1-c1ccccc1F`, the outcome was inactive.

In the case of `COc1ccc(NC2CCCN(C(=O)c3ccc4nc(C)c(C)nc4c3)C2)cc1OC` (stereo not given), the call was inactive.

Turning to `COCCn1ccc2c(OCC(=O)NCc3ccccc3)cccc2c1=O`, the compound was called inactive and the cell number change is -6.52%.

With `Cc1cc(NC(=O)c2ccc(S(=O)(=O)N3CCOCC3)cc2)nc2c1c(=O)oc1ccccc12`, the “lipid storage change, negative = inhibition” value is -20.6% (inactive) and the cell number change turned out to be -0.276%.

Turning to `COc1ccccc1N1CCN(C(=O)c2sc3nc4n(c(=O)c3c2C)CCC4)CC1`, the “lipid storage change, negative = inhibition” value is -15.3% (inactive) and the cell number change was -21.5%.

Turning to `O=C(COc1cccc(-n2cnnn2)c1)Nc1ccccc1`, the “lipid storage change, negative = inhibition” value was -13.1% (inactive) and the cell number change was found to be -12.3%.

Source of the values: PubChem BioAssay AID2685 (National Center for Advancing Translational Sciences (NCATS), 2010).
